Drawing on ChEMBL document CHEMBL1961873, “Compounds: GSK PKIS; Assays: Nanosyn kinase panel” (2012), this text covers inhibition for six compounds.

Assay [1] relates to Proto-oncogene tyrosine-protein kinase receptor Ret (Homo sapiens), P07949 [Y791F]. The note with it: at 1 µM.
The target in assay [2] is Macrophage-stimulating protein receptor (Homo sapiens) (UniProt Q04912). Conditions: at 0.1 µM.
For assay [3] the target is unchanged. Conditions: at 1 µM.
Assay [4] concerns the target Proto-oncogene tyrosine-protein kinase ROS (Homo sapiens) (UniProt P08922). Conditions: at 0.1 µM.
Assay [5] has the same target. The note with it: at 1 µM.
The target of assay [6] is Proto-oncogene tyrosine-protein kinase Src (Homo sapiens) (UniProt P12931). Conditions: at 0.1 µM.
Sequence of Proto-oncogene tyrosine-protein kinase Src (Homo sapiens) (P12931 2-536 limits assumed): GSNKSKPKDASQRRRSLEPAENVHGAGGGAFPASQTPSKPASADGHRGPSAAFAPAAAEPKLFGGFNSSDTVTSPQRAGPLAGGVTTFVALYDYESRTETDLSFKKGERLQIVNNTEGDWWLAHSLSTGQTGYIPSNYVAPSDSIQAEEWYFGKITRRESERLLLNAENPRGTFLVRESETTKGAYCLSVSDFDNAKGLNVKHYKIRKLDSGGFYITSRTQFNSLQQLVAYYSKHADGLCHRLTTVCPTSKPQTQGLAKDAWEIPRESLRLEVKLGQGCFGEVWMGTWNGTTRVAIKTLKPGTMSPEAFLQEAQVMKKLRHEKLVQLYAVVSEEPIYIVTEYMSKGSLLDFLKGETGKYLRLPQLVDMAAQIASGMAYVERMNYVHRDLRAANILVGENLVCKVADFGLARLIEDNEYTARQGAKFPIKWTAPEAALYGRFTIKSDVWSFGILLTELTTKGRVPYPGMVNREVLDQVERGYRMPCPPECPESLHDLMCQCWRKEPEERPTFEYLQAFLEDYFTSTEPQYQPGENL
For assay [7] the target is unchanged. Conditions: at 1 µM.
In assay [8] the target is Tyrosine-protein kinase Srms (Homo sapiens) (UniProt Q9H3Y6). Conditions: at 0.1 µM.
The target is the same in assay [9]. The note with it: at 1 µM.
In assay [10] the target is Tyrosine-protein kinase SYK (Homo sapiens) (UniProt P43405). The note with it: at 0.1 µM.
The target is the same in assay [11]. The note with it: at 1 µM.
For assay [12], the target named is T1, Tyrosine-protein kinase Tec (Homo sapiens) (UniProt P42680).
T1 sequence (whole entry): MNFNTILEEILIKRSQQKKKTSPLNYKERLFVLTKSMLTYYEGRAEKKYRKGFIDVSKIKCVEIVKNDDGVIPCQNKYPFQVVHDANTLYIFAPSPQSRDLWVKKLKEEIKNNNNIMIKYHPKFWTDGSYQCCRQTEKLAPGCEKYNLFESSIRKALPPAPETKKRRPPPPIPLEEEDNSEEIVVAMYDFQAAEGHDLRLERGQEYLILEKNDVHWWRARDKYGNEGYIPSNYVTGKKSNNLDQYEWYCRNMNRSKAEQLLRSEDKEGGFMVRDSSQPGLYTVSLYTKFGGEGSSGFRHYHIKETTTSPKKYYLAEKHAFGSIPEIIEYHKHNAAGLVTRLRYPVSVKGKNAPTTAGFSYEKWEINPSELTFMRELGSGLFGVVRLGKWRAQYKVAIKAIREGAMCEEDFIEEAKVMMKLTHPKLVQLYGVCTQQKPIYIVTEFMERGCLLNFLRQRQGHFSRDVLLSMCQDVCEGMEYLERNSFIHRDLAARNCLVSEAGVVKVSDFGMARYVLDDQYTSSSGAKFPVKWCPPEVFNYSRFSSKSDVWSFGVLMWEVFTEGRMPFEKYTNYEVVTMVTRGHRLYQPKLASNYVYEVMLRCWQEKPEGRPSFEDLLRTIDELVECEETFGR
Conditions: at 0.1 µM.

In assay [13] the target is T1, Tyrosine-protein kinase Tec (Homo sapiens). The note with it: at 1 µM.
The target in assay [14] is Angiopoietin-1 receptor (Homo sapiens) (UniProt Q02763). Conditions: at 0.1 µM.
Sequence of Angiopoietin-1 receptor (Homo sapiens) (Q02763 whole entry): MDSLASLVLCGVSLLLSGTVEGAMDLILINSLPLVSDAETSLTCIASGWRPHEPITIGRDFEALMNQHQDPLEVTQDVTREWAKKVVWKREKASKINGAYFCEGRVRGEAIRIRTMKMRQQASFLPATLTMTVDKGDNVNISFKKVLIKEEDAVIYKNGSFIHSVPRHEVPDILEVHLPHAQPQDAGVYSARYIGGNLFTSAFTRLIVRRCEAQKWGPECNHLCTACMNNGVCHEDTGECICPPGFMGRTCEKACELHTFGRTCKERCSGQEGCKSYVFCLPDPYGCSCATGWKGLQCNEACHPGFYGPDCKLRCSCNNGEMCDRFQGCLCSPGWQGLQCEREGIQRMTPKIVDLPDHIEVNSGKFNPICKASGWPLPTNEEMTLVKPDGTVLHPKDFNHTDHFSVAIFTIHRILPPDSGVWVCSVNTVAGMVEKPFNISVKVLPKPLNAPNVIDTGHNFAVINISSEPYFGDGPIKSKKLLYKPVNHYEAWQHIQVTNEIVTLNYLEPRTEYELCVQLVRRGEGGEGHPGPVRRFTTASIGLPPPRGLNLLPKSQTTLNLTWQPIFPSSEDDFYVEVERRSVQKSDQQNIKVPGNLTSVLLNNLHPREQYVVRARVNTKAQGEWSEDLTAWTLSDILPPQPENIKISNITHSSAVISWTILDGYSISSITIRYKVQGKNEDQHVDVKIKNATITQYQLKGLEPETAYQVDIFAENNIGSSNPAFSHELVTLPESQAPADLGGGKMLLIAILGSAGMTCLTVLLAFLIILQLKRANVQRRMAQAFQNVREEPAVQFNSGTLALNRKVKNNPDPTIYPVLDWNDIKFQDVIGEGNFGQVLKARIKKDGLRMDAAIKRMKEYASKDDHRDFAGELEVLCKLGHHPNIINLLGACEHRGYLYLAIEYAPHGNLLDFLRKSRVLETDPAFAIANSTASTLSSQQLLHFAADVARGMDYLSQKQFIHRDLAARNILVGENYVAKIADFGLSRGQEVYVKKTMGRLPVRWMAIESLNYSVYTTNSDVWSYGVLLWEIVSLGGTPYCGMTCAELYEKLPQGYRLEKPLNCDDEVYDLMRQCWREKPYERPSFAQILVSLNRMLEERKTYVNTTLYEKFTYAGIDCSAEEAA
For assay [15] the target is unchanged. Conditions: at 1 µM.
Assay [16] has as its target T2, Non-receptor tyrosine-protein kinase TNK1 (Homo sapiens) (UniProt Q13470).
T2 sequence (whole entry): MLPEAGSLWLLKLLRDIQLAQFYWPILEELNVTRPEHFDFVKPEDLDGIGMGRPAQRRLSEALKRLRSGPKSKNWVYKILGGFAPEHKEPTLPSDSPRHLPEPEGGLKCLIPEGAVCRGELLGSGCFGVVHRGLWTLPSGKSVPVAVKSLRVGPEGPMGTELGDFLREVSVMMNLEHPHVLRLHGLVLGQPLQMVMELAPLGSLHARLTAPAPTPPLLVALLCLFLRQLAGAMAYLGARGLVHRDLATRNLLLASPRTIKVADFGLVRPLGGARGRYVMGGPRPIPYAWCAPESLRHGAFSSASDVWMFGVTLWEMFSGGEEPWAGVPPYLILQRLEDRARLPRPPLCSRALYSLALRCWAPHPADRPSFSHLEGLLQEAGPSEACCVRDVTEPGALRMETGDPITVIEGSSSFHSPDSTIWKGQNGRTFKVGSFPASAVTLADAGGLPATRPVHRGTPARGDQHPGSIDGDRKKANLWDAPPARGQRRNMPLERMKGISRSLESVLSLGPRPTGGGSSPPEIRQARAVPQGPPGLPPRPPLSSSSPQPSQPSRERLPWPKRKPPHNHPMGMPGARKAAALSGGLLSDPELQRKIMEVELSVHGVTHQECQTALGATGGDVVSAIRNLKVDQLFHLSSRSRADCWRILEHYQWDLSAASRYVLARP
Conditions: at 0.1 µM.

Assay [17] addresses T2, Non-receptor tyrosine-protein kinase TNK1 (Homo sapiens). The note with it: at 1 µM.
The target of assay [18] is Activated CDC42 kinase 1 (Homo sapiens) (UniProt Q07912). Conditions: at 0.1 µM.
The target is the same in assay [19]. The note with it: at 1 µM.
Assay [20] deals with High affinity nerve growth factor receptor (Homo sapiens) (UniProt P04629). Conditions: at 0.1 µM.
Sequence of High affinity nerve growth factor receptor (Homo sapiens) (P04629 33-796 limits assumed): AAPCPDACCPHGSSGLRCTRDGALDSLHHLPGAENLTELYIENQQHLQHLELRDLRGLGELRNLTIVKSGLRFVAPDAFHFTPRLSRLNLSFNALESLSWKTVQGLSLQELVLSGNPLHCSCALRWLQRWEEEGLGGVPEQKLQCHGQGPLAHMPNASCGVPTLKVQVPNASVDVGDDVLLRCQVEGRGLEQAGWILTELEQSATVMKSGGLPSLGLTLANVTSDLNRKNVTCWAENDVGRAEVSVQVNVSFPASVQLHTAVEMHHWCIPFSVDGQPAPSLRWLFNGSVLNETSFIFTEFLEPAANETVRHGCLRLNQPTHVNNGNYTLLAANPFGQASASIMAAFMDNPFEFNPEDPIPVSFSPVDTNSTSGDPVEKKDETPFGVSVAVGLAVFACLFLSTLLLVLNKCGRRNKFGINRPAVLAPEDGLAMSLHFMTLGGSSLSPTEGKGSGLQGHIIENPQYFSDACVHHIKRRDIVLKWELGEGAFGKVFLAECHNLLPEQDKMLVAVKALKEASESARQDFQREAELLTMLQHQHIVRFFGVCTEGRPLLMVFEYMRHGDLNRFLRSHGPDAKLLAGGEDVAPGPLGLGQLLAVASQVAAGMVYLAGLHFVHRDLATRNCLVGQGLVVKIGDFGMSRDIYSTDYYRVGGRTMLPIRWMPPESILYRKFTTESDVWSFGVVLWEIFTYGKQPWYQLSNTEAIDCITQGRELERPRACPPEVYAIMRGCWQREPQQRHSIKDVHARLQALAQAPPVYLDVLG

Sequence of Proto-oncogene tyrosine-protein kinase ROS (Homo sapiens) (P08922 whole entry): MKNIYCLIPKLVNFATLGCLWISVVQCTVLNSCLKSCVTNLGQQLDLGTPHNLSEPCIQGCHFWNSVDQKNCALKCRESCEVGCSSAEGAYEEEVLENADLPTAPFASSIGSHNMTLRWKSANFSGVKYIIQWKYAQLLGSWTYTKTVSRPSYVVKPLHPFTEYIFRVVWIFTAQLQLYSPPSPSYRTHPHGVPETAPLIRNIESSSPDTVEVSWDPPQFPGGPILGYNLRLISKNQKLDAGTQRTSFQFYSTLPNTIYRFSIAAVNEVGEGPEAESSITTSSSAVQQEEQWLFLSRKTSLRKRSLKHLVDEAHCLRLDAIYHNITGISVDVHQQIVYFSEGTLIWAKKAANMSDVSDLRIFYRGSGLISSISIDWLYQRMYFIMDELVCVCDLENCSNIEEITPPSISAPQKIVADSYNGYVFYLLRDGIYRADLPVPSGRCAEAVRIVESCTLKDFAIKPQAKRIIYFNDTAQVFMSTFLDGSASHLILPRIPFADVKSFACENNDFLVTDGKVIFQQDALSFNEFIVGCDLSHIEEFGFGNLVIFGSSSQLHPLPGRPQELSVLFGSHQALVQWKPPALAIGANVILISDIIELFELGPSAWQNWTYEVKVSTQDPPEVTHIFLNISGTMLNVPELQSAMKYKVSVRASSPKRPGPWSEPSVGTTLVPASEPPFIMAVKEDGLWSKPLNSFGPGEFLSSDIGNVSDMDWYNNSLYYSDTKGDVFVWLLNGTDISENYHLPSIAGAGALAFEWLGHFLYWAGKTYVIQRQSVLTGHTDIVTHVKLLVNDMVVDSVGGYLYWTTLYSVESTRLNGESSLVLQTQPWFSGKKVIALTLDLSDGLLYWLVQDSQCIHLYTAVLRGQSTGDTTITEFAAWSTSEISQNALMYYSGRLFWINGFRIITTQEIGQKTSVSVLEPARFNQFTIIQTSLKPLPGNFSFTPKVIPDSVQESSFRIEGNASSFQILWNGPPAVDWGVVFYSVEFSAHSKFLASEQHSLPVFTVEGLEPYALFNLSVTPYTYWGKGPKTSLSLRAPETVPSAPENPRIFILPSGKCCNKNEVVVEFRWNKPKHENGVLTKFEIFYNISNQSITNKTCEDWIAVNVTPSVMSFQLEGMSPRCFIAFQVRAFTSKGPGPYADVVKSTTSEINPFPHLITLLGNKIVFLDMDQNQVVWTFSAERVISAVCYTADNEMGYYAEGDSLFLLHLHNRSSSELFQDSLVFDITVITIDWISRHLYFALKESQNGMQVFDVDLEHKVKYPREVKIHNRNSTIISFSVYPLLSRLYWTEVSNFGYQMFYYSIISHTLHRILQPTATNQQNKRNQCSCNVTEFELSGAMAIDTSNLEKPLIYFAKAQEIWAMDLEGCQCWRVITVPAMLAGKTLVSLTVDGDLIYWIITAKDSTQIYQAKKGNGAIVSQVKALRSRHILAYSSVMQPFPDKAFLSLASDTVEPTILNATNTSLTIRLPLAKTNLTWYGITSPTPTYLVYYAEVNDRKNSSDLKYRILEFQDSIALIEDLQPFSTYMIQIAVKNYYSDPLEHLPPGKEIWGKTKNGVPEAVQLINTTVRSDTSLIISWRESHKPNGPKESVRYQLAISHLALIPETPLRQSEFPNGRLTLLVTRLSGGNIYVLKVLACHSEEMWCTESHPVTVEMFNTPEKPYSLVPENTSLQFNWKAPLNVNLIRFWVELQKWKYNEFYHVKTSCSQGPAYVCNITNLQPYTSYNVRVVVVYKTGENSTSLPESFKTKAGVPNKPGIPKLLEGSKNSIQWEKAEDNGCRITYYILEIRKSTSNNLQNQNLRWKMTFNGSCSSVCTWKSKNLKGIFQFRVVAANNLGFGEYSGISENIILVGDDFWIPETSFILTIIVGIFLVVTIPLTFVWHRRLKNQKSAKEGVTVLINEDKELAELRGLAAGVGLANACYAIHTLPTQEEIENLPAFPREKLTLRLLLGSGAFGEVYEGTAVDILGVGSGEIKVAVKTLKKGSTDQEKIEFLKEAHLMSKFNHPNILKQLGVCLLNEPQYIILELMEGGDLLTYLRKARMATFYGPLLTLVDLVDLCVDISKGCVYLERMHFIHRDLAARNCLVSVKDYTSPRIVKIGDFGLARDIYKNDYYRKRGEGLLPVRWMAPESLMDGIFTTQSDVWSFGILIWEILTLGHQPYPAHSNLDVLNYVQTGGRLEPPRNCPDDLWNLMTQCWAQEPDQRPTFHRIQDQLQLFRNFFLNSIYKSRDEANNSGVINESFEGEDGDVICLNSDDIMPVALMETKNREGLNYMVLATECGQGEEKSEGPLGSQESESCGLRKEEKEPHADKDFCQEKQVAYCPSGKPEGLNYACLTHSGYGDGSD

Turning to `COc1ccccc1-c1cc(/C=C2\C(=O)Nc3ncc(Br)cc32)cc(Br)c1O`, the inhibition in [1] stood at 13.2%; in [2], 2.48%; in [3] it was 7.63%; in assay [4], 7.94%; in assay [5] it was 26.1%; in assay [6] it was 4.87%. For the same compound, the inhibition in assay [7] was 17.1%; in assay [8] it was 2.16%; in [9], 14.7%; in [10], -6.56%; in assay [11], -0.96%; in assay [12] it was 4.41%. Moreover, the inhibition came out at 10.3% in assay [13]; 4.42% in [14]; 6.14% in assay [15]; 40.2% in assay [16]; 80.4% in [17]; 1.04% in [18]. Besides, the inhibition in [19] came to 0.66%; in [20], 9.43%.

For the compound `CC(C)c1ccc(-c2cc(-c3c[nH]nc3-c3ccccn3)ccn2)cc1`, the inhibition in [1] is 4.31%; in [2] it was -5.99%; in assay [3] it was 3.62%; in assay [4], 2.06%; in [5], 1.81%; in assay [6], 1.53%. The inhibition in assay [7] was 0.23%; in assay [8] it was 0.28%; in [9], -0.57%; in assay [10], 2.53%; in assay [11], 1.09%; in assay [12], 2.3%. Moreover, the inhibition is 2.11% in [13]; 4.71% in [14]; 6.64% in assay [15]; 0.85% in assay [16]; -0.32% in [17]; 0.23% in [18]. The inhibition in assay [19] was determined as 0.19%; in assay [20] it was 0.99%.

Take `Cc1ccc(-c2cc3c(NC(=O)C4CC4)ncnc3o2)cc1`: the inhibition is 12.9% in assay [1]; -0.25% in [2]; 11.4% in assay [3]; 11.1% in assay [4]; 16.3% in assay [5]; 1.85% in assay [6]. Further, the inhibition is 24.4% in [7]; -1.85% in [8]; -5.36% in assay [9]; -5.27% in assay [10]; -1.6% in [11]; 5.2% in [12]. In addition, the inhibition in [13] was determined as 13.1%; in assay [14], 3.09%; in [15], 4.4%; in [16], 3.37%; in [17], 6.56%; in assay [18] it was 1.58%. For the same compound, the values for the inhibition in assay [19] and in assay [20] were 4.37% and 4.74%, respectively.

In the case of `COc1ccc2ncn(-c3cc(O[C@H](C)c4ccccc4C(F)(F)F)c(C(N)=O)s3)c2c1`, the inhibition was 4.51% in assay [1]; -2.2% in assay [2]; 0.45% in assay [3]; 2.67% in assay [4]; 3.29% in [5]; -2.12% in assay [6]. Further, the inhibition in assay [7] is -0.06%; in [8], 3.94%; in assay [9], 1.04%; in [10] it was -1.01%; in assay [11], 0.76%; in [12], 1.04%. Besides, the inhibition in assay [13] is -0.18%; in [14], 1.94%; in assay [15], 4.83%; in assay [16] it was 1.54%; in [17] it was 19.8%; in [18] it was 0.19%. The inhibition in [19] was 2.86%; in assay [20], -0.31%.

As to `OCCCNc1nccc(-c2c(-c3ccc(F)cc3)nn3cc(C(F)(F)F)ccc23)n1`, the inhibition is 6.1% in [1]; 0.58% in assay [2]; 1.65% in [3]; 4.09% in assay [4]; 6.03% in [5]; 5.06% in assay [6]. The inhibition in [7] was 8.49%; in [8], -0.48%; in assay [9], -0.71%; in assay [10], 5.03%; in [11], 0.36%; in assay [12], 3.37%. Besides, the inhibition in assay [13] turned out to be 5.41%; in assay [14], 2.38%; in [15], 5.06%; in [16], 0.14%; in assay [17], 3.92%; in assay [18], 0.22%. For the same compound, the inhibition was 1.57% in assay [19] and 3.24% in [20].

For the compound `CNC(=O)c1ncccc1Nc1nc(Nc2cc3c(cc2OC)CCCN3C(=O)CN(C)C)nc2[nH]ccc12`, the inhibition is 27.1% in assay [1]; -2.25% in [2]; 6.45% in assay [3]; 83.4% in assay [4]; 87.7% in assay [5]; 0.68% in assay [6]. The inhibition in assay [7] is 8.9%; in [8] it was 0.09%; in [9], -0.71%; in [10], -1.3%; in assay [11], 1.95%; in assay [12], 5.55%. In addition, the inhibition in assay [13] was 7.76%; in assay [14], 1.81%; in assay [15] it was -0.04%; in assay [16], 50%; in [17], 73%; in assay [18] it was 2.4%. For the same compound, the figures for the inhibition in assay [19] and in assay [20] were 10.8% and 5.07%, respectively.

Broadly, the inhibition is the drop in the measured response relative to a control, in per cent.
